# Experimental data taken from the supplement of paper PMC4466236.
# The full ranking holds about 33,000 sequences; the median of “E-score (dimensionless, -0.5 to 0.5)” is about -0.058, and the highest 2% start at about 0.35. For the sample, the highest values were picked, then their nearest neighbours and some sequences at random.
# Tested on: MvaT
# Experiment: PBM 8-mer E-score (mean of HK and ME arrays) (E-score (dimensionless, -0.5 to 0.5)); higher = stronger relative binding preference
# Outline: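 Full-length P. aeruginosa MvaT carrying an N-terminal glutathione S-transferase tag was tested by protein binding microarray following a previously described protocol. Two universal double-stranded 60-mer arrays, ME and HK, were used, each with a constant 25-mer primer region and a variable 35-mer region covering all 8-mers. The rank-based E-score is the mean of the two arrays, parsed with a custom script. Its range runs from -0.5 to 0.5 for each 8-mer.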
row,Sequence,PBM 8-mer E-score
1,AGTTTAAC,0.244
2,TCAAGTGA,-0.00408
3,GTATTAAC,0.39
4,CAAATAAA,0.301
5,AAATAATT,0.438
6,CCAATATA,0.367
7,GATACAAA,0.247
8,CATTGTTA,0.157
9,CTATGTAC,0.112
10,GATTTACA,0.072
11,AAAACGTA,0.142
12,GGAAATAA,0.31
13,AAAACTTG,0.1
14,AGGTGCAT,-0.0802
15,CTAAATCA,0.0639
16,ATAACTAG,0.27
17,AGCCACCA,-0.0502
18,ACATATGC,0.129
19,GTATAAGA,0.278
20,ATTAATCA,0.405
21,AACCCGTC,-0.0101
22,AAACCATA,0.251
23,AGACGAAC,-0.107
24,ATACTGGG,0.00507
25,AACAAAAA,0.239

row,Sequence,PBM 8-mer E-score
1,GATAAGAA,0.121
2,GAACGTTA,0.207
3,CTTATTAC,0.367
4,CTATAAAG,0.0669
5,AAGGTGGG,-0.155
6,AATGTTTG,0.212
7,GCAATAAA,0.214
8,ACCATTAT,0.332
9,CCTCATAA,-0.0267
10,TATTAAGA,0.366
11,AGTCTAAC,0.049
12,TAAATCTA,0.183
13,ATGACACG,-0.12
14,AACCTTTA,0.192
15,CTGAATGC,-0.0524
16,ATGTCGAC,0.0419
17,ACAGGAAA,0.0933
18,AATAAGAG,0.222
19,TCATACAA,0.0994
20,AAAAAAGG,0.0491
21,ACTATAGA,0.127
22,ACAGGCAC,-0.193
23,AAACTTAT,0.381
24,CTAATAAG,0.213
25,TTCCAGAA,0.055

row,Sequence,PBM 8-mer E-score
1,AGTAATGG,0.124
2,AAGAGTGA,0.00575
3,GAATGTAA,0.232
4,AAACTATT,0.371
5,CATATATG,0.449
6,GGGTAGCA,-0.213
7,CTCGAGTA,-0.0253
8,AGTTATAC,0.393
9,ATTAATAA,0.468
10,GAATTTTA,0.254
11,ATTAAACC,0.249
12,CACAATAG,0.176
13,ATAATTCC,0.254
14,ACATTGTC,0.116
15,CGGTAGCC,-0.317
16,CTTAATTC,0.281
17,CATACGGC,-0.244
18,GTCGATCA,-0.174
19,GTTATTAA,0.383
20,CTTATTGA,0.22
21,CCGGTAAA,0.0751
22,AATAACAA,0.38
23,ATATTACG,0.299
24,AACAACTC,0.185
25,ATATAAGA,0.388

row,Sequence,PBM 8-mer E-score
1,CACTTGCA,-0.05
2,AAGGACCA,-0.154
3,TAAATAGA,0.291
4,ATATGTTG,0.359
5,AATATGTA,0.365
6,ACAACCTG,-0.038
7,CAATTTGG,0.0733
8,TAGTATAA,0.384
9,GATACCGA,0.0372
10,GGATTAAC,0.111
11,AGCTCCCG,-0.29
12,GGACCAAA,-0.139
13,AATTATAT,0.461
14,AATAGTTA,0.387
15,CCTATTTA,0.212
16,GAATTATA,0.374
17,ACGACCTC,-0.143
18,AAGTTTCA,0.303
19,GAGTAGAA,0.0154
20,ATTATAGA,0.331
21,GTAAATAA,0.366
22,CAATATTC,0.226
23,GCCGCTCA,-0.105
24,AATCCCCG,-0.164
25,CGTATTAA,0.35

row,Sequence,PBM 8-mer E-score
1,GCTAATCA,0.0157
2,AGGCCATC,-0.264
3,TATAATGA,0.373
4,TACGAGGA,-0.05
5,ATAACATG,0.235
6,ACATACAT,0.275
7,CATAAACA,0.221
8,AAAAAGTC,0.17
9,CGTATATA,0.378
10,CCTATAAG,0.0158
11,CTGCCACC,-0.166
12,ACTATATG,0.306
13,GCGATAGC,-0.262
14,ATAACAAC,0.228
15,CAAATTAG,0.18
16,AAATTAAT,0.426
17,AGTAATTG,0.293
18,AAATAAAA,0.419
19,AATTGAGA,0.0559
20,TATAATAA,0.477
21,TCCTACGA,-0.0392
22,CCCGCGTA,-0.177
23,ACCTATAA,0.208
24,CGCCGGCA,-0.168
25,ATTTAAAT,0.474

row,Sequence,PBM 8-mer E-score
1,ACAATACG,0.0961
2,AGCGGGAT,-0.138
3,CGATAGTC,-0.0515
4,ATATAGTC,0.361
5,GTAATCTA,0.151
6,ATAATAAG,0.43
7,AATATCAA,0.338
8,TGATAACA,0.16
9,AAATATCA,0.304
10,ATTATGTA,0.377
11,ATAACATA,0.359
12,AGATAAAA,0.178
13,GATTCTGC,-0.159
14,CATTATAA,0.389
15,GATAGTTA,0.311
16,GAGATCGC,-0.123
17,CTTATACA,0.229
18,CAACACTA,0.11
19,CATAATAC,0.327
20,AATGTGAG,0.0855
21,CAGTTATG,0.189
22,AATATACT,0.421
23,GATTATGA,0.0705
24,CCCCACTA,-0.172
25,AACATTAT,0.34

row,Sequence,PBM 8-mer E-score
1,AACTGACG,0.0522
2,GTAAGTAA,0.207
3,TAGGAGGA,-0.23
4,AAATCAGT,0.111
5,AATAAAGC,0.292
6,CCCTAAGG,-0.289
7,CTTTATAC,0.264
8,ACAACTGA,0.0852
9,AAATAAAC,0.334
10,ACAATAAC,0.324
11,GACATATA,0.362
12,GATAATAA,0.404
13,CTTAATCA,0.174
14,ATCTATTA,0.301
15,CAGTTATC,0.131
16,TCTAGAAA,0.0814
17,CAGTTATA,0.36
18,ACTATAAA,0.316
19,AATGGGGT,0.0941
20,TAGTGAGA,0.0304
21,AAAAATAG,0.0973
22,GAGGACTC,-0.279
23,GTTTACTA,0.147
24,CGATACCC,-0.141
25,ATAATATG,0.435

row,Sequence,PBM 8-mer E-score
1,TAAATCAA,0.341
2,CATAAGGA,-0.0113
3,CTTATTCC,0.221
4,CGTTGTAC,-0.0465
5,TATATGAA,0.382
6,AAAGGTCA,-0.0376
7,ACAGATAA,0.287
8,CAATATCG,0.18
9,GTATTCTA,0.112
10,AAAGTAAT,0.373
11,TGTTAAAA,0.25
12,AACGCTGC,0.0312
13,GCCTCCCC,-0.263
14,CTATCCAG,-0.0225
15,TGCTCACA,-0.0823
16,AAAGTAAC,0.206
17,GACCGCTA,-0.115
18,GAAAAAAA,0.0648
19,GTAACTCA,0.116
20,AGTTTATA,0.424
21,AAGGACGT,-0.149
22,CGTAAGAC,-0.107
23,ATAAAATA,0.427
24,AGTTATTA,0.414
25,CTTTATCA,0.182

row,Sequence,PBM 8-mer E-score
1,AATACAAA,0.357
2,GCAATTAC,0.169
3,AATGTAAG,0.293
4,CGTTATTC,0.24
5,AACTTAAA,0.352
6,AAAAATAC,0.158
7,AAATAGGA,-0.0215
8,CTAACTTC,0.168
9,AGGCATCG,-0.134
10,ATAAGTAC,0.305
11,CGATAGGA,-0.177
12,ACTTATTG,0.29
13,GTAGGGCA,-0.179
14,CATGAGAA,-0.0314
15,GTTGCAAC,0.157
16,CGAATTTA,0.157
17,ACTGTAAC,0.246
18,CAATATGG,0.156
19,ATACACAA,0.154
20,ACTTTTTA,0.309
21,AAATATCG,0.295
22,GCTATTTA,0.252
23,GAGATTAC,0.135
24,GAAAGCGA,0.0347
25,GATATTTA,0.326

row,Sequence,PBM 8-mer E-score
1,AAAATATC,0.314
2,GATTATTA,0.391
3,CCTGGGTC,-0.264
4,AGCGCAAA,0.162
5,GATTATCC,0.209
6,AGAATATA,0.378
7,GTATTAAA,0.313
8,TAATTCAA,0.346
9,ATAATGTA,0.401
10,ATACAAAG,0.27
11,AAAAGTCA,0.0201
12,ATACCCTC,-0.12
13,AAGTTAGT,0.322
14,GCTGTAAC,0.00489
15,CCGTTCGC,-0.222
16,ATATGTTC,0.231
17,ACAATTAC,0.319
18,AGATATGG,0.00259
19,GACTTATC,0.0104
20,ATATTGTA,0.376
21,CATTATTA,0.432
22,ACGGTAAT,0.18
23,CGAATATC,0.0677
24,GGAATTAA,0.347
25,AAGTTTTA,0.318

row,Sequence,PBM 8-mer E-score
1,GCTTATTA,0.254
2,CCTATTAC,0.151
3,AGGATAAA,0.22
4,AATATATG,0.446
5,AATAAACT,0.293
6,AATGGTTC,-0.0396
7,GGGACGGA,-0.273
8,GAGGTAGC,-0.211
9,AAAATAAG,0.331
10,ACCTATGG,-0.149
11,TTGTACAA,0.161
12,CACAACCG,-0.028
13,AATTTAAT,0.431
14,ACTGTAAT,0.351
15,CGTGTCCA,-0.105
16,CATATACA,0.275
17,GTATACAC,0.209
18,AGCTAAGA,-0.0322
19,GCCCGACC,-0.267
20,ATTTAATC,0.346
21,TAGTCGGA,-0.0242
22,ATATTTCA,0.329
23,AACTTCAA,0.345
24,TATAAGGA,0.348
25,ATGTTGGG,0.105

row,Sequence,PBM 8-mer E-score
1,GCGACTCC,-0.217
2,CACCCAGA,-0.158
3,ATTAATTA,0.461
4,ATTAACTA,0.339
5,TTTAAAAA,0.363
6,GCACCGCC,-0.175
7,ATGCGGTA,-0.111
8,AAAACTGA,0.0579
9,GAAATATC,0.227
10,GGCGTCCA,-0.193
11,GCGTGTAC,-0.107
12,ATAATTTA,0.416
13,AGATAAAT,0.241
14,TTAATGAA,0.393
15,CTTAAAAA,0.163
16,AGTATACC,0.234
17,ATTGGTAC,0.139
18,CGAATAAA,0.254
19,AAGGGGTA,-0.15
20,CCGGGAGG,-0.293
21,GGTCTGTA,-0.219
22,TGTCCCAA,0.187
23,CTCAATTA,0.234
24,TCATCGAA,-0.15
25,CATTTATA,0.347

row,Sequence,PBM 8-mer E-score
1,CTTATATC,0.184
2,CGTTATTA,0.364
3,GAAGCAAC,-0.0872
4,CATTATAC,0.295
5,AAGTTAAA,0.411
6,AGTTAATC,0.169
7,ATTAATAC,0.41
8,AAGTTATG,0.349
9,ACAATAAT,0.401
10,ACAATATG,0.262
11,CATATATC,0.398
12,AAAACGAC,0.0691
13,CTTTTTAA,0.213
14,CTGATATA,0.358
15,ATGGCCAG,-0.256
16,ACTTATAT,0.424
17,ACTTATGA,0.248
18,CTAAGTAG,0.0522
19,GGAATATA,0.329
20,AGGGACCC,-0.282
21,CGTTGACC,-0.113
22,CTGTCCAC,-0.113
23,AACATACT,0.207
24,GTTTAAAA,0.293
25,TAATCTAA,0.292

row,Sequence,PBM 8-mer E-score
1,CCCGTACA,-0.0141
2,CTTTTCTC,-0.00236
3,AAATTTCA,0.241
4,GACGCAGC,-0.356
5,ATCCTATA,0.189
6,CCTAATAA,0.266
7,CTTCCCCC,-0.176
8,ACAGATAC,0.102
9,AAGCAGCC,-0.138
10,ATAATTTG,0.298
11,GTATAGAA,0.0668
12,CCTTCAAA,-0.128
13,ATAAGTTG,0.342
14,ATTTATAG,0.342
15,AGCCCTAT,-0.14
16,ATTTAAGC,0.309
17,AACCTACC,-0.156
18,TCTCATAA,0.0817
19,CGTTTAAA,0.317
